Measured values as given in PubChem BioAssay (NCI).
This is part of a sample that, as a whole, favours compounds with a hit. Of some 83,000 tested, about 20% had one in any assay.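 Single-concentration screen, 48 h exposure, 96-well plates. Endpoint: percent growth. Below 10 = active.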 Values without a mark were called inactive. Active and inactive are the calls of the source.

What was measured:
Test in all cases: NCI-60 one-dose screen, 48 h (100 = growth as untreated, 0 = no growth, -100 = all killed)
HCT-15 colon = settings: 10 µM unless noted
HT29 colon = settings: 10 µM unless noted
SNB-19 CNS = settings: 10 µM unless noted
U251 CNS = settings: 10 µM unless noted
PC-3 prostate = settings: 10 µM unless noted
SK-MEL-5 melanoma = settings: 10 µM unless noted
UACC-62 melanoma = settings: 10 µM unless noted
LOX IMVI melanoma = settings: 10 µM unless noted
SK-MEL-28 melanoma = settings: 10 µM unless noted
SK-MEL-2 melanoma = settings: 10 µM unless noted
EKVX NSCLC = settings: 10 µM unless noted
SN12C renal = settings: 10 µM unless noted
UO-31 renal = settings: 10 µM unless noted
TK-10 renal = settings: 10 µM unless noted
ACHN renal = settings: 10 µM unless noted
CAKI-1 renal = settings: 10 µM
A498 renal = settings: 10 µM unless noted
CCRF-CEM leukemia = settings: 10 µM unless noted
MOLT-4 leukemia = settings: 10 µM unless noted

SMILES	growth (HCT-15 colon)	growth (HT29 colon)	growth (SNB-19 CNS)	growth (U251 CNS)	growth (PC-3 prostate)	growth (SK-MEL-5 melanoma)	growth (UACC-62 melanoma)	growth (LOX IMVI melanoma)	growth (SK-MEL-28 melanoma)	growth (SK-MEL-2 melanoma)	growth (EKVX NSCLC)	growth (SN12C renal)	growth (UO-31 renal)	growth (TK-10 renal)	growth (ACHN renal)	growth (CAKI-1 renal)	growth (A498 renal)	growth (CCRF-CEM leukemia)	growth (MOLT-4 leukemia)
N/C(=N\c1nc2ccc([N+](=O)[O-])cc2s1)C(Cl)(Cl)Cl	70.8%	30.7%	61.2%	43.9%	49.1%	83.8%	54.7%	76%	72.2%	120%	52%	79.7%	43.8%	78.3%	9.8% (active)	31.4%	32.6%	77.4%	77%
Cc1cc(Cl)cc(NS(=O)(=O)c2ccc(-c3cnc(C4CC4)o3)cc2)c1	21.8%	10.7%	36%	23.9%	17.4%	32.5%	31.5%	–	55.4%	78.1%	39.4%	39.6%	43.8%	83.5%	46.1%	37.1%	–	18.6%	25.9%
O=C(Nc1ccccc1)Nc1nc2ccc([N+](=O)[O-])cc2s1	8.64% (active)	9.17% (active)	13.9%	6.41% (active)	4% (active)	-46.5% (active)	1.73% (active)	–	20.2%	-10.8% (active)	8.64% (active)	2.88% (active)	–	5.92% (active)	3.7% (active)	3.46% (active)	–	14.7%	11.6%
CCOc1ccc2nc(NC(=O)Nc3ccccc3C)sc2c1	27%	14.9%	53.8%	48.2%	57.6%	59.6%	47.2%	–	54.1%	48.5%	72%	58.7%	–	64.5%	67%	60.9%	–	47.7%	34.5%
Nc1ccc(-c2nnc(SCc3ccc(O)c4ncccc34)n2-c2ccccc2)cc1	11.3%	23.8%	12.4%	8.88% (active)	14.1%	-54.6% (active)	11.9%	14%	34%	12.4%	30%	5.29% (active)	–	25.3%	12.4%	12.9%	–	20.7%	29.5%
CN(C)C(=O)c1ccccc1-n1cnc2ccccc2c1=O	97.5%	103%	95.2%	99.3%	97.2%	101%	96.9%	–	103%	107%	101%	92.7%	–	97.6%	96.3%	90.1%	–	97.4%	102%
COc1cc(/C=C2\SC(=O)NC2=O)ccc1OCC(=O)Nc1ccc(C(=O)/C=C/c2cc3ccccc3nc2Cl)cc1	89.7%	69.9%	85.6%	90.3%	82.1%	32.7%	84.3%	81.6%	105%	103%	77%	93.5%	–	104%	93.8%	80.3%	–	57.2%	51.4%
Oc1ccccc1-c1nnc(SCc2ccc(O)c3ncccc23)o1	16.3%	102%	29.1%	23.6%	19.2%	–	30.2%	39.1%	51.2%	–	53.1%	18.5%	14.7%	43.9%	25.4%	25.3%	81.7%	28.1%	36.3%
N#Cc1c(-c2cccs2)cc(-c2cnccn2)nc1SCC(=O)NNC(=S)Nc1ccc(F)cc1	102%	116%	94.7%	101%	99.3%	89.5%	87.8%	72.1%	114%	123%	103%	100%	–	108%	104%	99.1%	118%	93.6%	94.9%
CCCC(=O)NC(c1cccnc1)c1cc(Cl)c2cccnc2c1O (stereo not drawn)	18.5%	35.5%	19.4%	24.2%	41.1%	–	23.8%	32.7%	51.9%	42.7%	24%	44.4%	22.3%	47.6%	20.5%	34.6%	89.9%	25%	30.3%
COc1cc(/C=N/n2cnc3oc(-c4ccccc4)cc3c2=N)cc(CN2CCN(C)CC2)c1O	81.4%	48.3%	110%	108%	–	87.9%	102%	79%	94.1%	113%	99.3%	80.4%	74%	113%	83.1%	73.3%	–	66.9%	76.4%
C[C@H]1[C@H](C)CC[C@]2(COC(=O)c3cccnc3)CC[C@]3(C)C(=CC[C@@H]4[C@@]5(C)CCCNC(C)(C)[C@@H]5CC[C@]43C)[C@H]12	39.5%	45.5%	88.6%	64.4%	35.8%	56.4%	53.4%	–	75%	–	89.7%	67.6%	59.3%	79.9%	75.7%	61.5%	–	50.1%	44%
Cc1ccc(Nc2ncnc3c2c(C)nn3-c2ccc([N+](=O)[O-])cc2)cc1	82.5%	80.3%	88.8%	60.1%	78.4%	92.9%	92.2%	–	97.5%	–	67.8%	90%	91.3%	97.9%	62.8%	63.6%	–	79.8%	87.3%
O=C(CN1C(=O)S/C(=C\c2ccccc2)C1=O)Nc1ccc(C(=O)/C=C/c2cc3ccccc3nc2Cl)cc1	88.5%	94.8%	86.2%	93.4%	81.6%	–	66.2%	73.3%	95.8%	83.1%	65.3%	91.2%	57.7%	84.9%	83%	64.1%	86%	77.2%	51.4%
Oc1ccc(CSc2nnc(-c3ccncc3)n2-c2ccccc2)c2cccnc12	15.1%	96%	12.7%	15.8%	18.9%	1.83% (active)	-4.64% (active)	20.4%	29.4%	–	48.2%	11%	9.11% (active)	34.1%	14.4%	15.7%	–	13.1%	20.1%
COc1cc2cc(Oc3ccc(NC(=O)Nc4cc(C(F)(F)F)cc(C(F)(F)F)c4)cc3)c(C)nc2cc1OCCN(C)C	103%	120%	103%	107%	110%	102%	93.1%	108%	110%	113%	106%	100%	89.5%	109%	107%	93.4%	–	110%	107%
